We go through 59 compounds from PubChem BioAssay AID1852 (Sanford-Burnham Center for Chemical Genomics, 2009).

The whole screen tested about 2,500 compounds, of which about 1,100 (44%) were called active.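 The calls were made as follows: active = inhibition above 50% at 4 µM in the single-point screen; inactive = inhibition of 50% or less.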 So high a share suggests a set chosen from earlier hits. The list shows a part of the results.

This assay can be described thus: blockers of TNF-a NF-kB luciferase induction – cell-based, HEK293T NF-kB-Luc, luminescence, selectivity assay for NOD1/NOD2 signaling inhibitor project, primary screen (AID 1852). As to conditions: TNF-a induced, 14 h, at 4 µM, active compounds read high.
One may read the inhibition as the drop in the measured response relative to a control, in per cent. Take `Nc1nc(N)c2cc(Sc3ccc4ccccc4c3)ccc2n1`: the inhibition is 51.9% (active).

Take `Cc1ccc2nc(NC(=O)CSCC(=O)OCC(=O)c3ccc(Br)cc3)sc2c1`: the inhibition was 75.2% (active).

For `Cc1noc2ncnc(Oc3ccc(Cl)cc3Cl)c12`, the inhibition was -0.2% (inactive).

Turning to `Cc1cccc(C(=O)Nc2sc3c(c2C(=O)O)CCCC3)c1`, the inhibition was -8.5% (inactive).

In the case of `CCc1nnc(NC(=O)c2nc(S(=O)(=O)Cc3ccc(C)cc3)ncc2Cl)s1`, the inhibition is 71.9% (active).

As to `O=C(CNc1cccc2ccccc12)N/N=C/c1ccc([N+](=O)[O-])o1`, the inhibition was 34% (inactive).

Regarding `CC(NC(=O)OC(C)(C)C)C(=O)Oc1cc2oc(=O)cc(-c3ccccc3)c2cc1Cl` (centres undefined), the inhibition is 84.3% (active).

Consider `CC(=O)n1cc(N(C(=O)CCl)c2ccccc2)c2ccccc21`, for which the inhibition was 95.3% (active).

As to `O=C(Nc1nnc(S(=O)(=O)N2CCCCCC2)s1)c1ccc(Cl)cc1`, the inhibition was -43% (inactive).

As to `O=C(c1ccc(Cn2c(=S)[nH]c3cc4c(cc3c2=O)OCO4)cc1)N1CCN(c2ncccn2)CC1`, the inhibition was 59.2% (active).

Regarding `Cc1ccc(OC(F)F)c(NC(=O)Nc2cccc(C(F)(F)F)c2)c1`, the inhibition was 8.9% (inactive).

In the case of `COc1ccc(-n2c(Cc3cccn3C)nnc2SCC(=O)Nc2ccc(F)cc2)cc1`, the inhibition is -4% (inactive).

As for `COCCN1CCN(C(=O)c2ccc3nc(Cc4ccc(OC)c(OC)c4)oc3c2)CC1`, the inhibition is 8.5% (inactive).

Take `Cc1nc2c(Br)cc(Br)cc2cc1O`: the inhibition is 8.1% (inactive).

In the case of `O=C(O)c1ccc(N/N=C/c2ccc3nccnc3c2)cc1`, the inhibition was 48.6% (inactive).

Consider `Cc1c(C)c2ccc(OCC(=O)Nc3ccc(N4CCC(C)CC4)cc3)cc2oc1=O`, for which the inhibition is 94.7% (active).

`Cc1cccc(NC(=O)CCNC(=O)c2ccc(Br)cc2)c1C`: the inhibition is -6.4% (inactive).

In the case of `CCOc1ccccc1CNC(=O)Cn1nc(C)c2c(C)n(-c3ccc(C)cc3)nc2c1=O`, the inhibition is 55% (active).

As for `CCOc1ccc(NS(=O)(=O)c2cc(Cl)ccc2OC)cc1`, the inhibition was 10.6% (inactive).

Turning to `CC(C)C(=O)NC(c1cccs1)c1cc([N+](=O)[O-])c2cccnc2c1O` (centres undefined), the inhibition is 54.8% (active).

In the case of `C/C(CC(=O)Nc1cccnc1)=N\NC(=O)c1ccc([N+](=O)[O-])c(Cl)c1`, the inhibition was 15.3% (inactive).

`CC(C)N1C(=O)/C(=C/c2nc3ccccc3c(=O)n2-c2ccccc2)c2ccccc21`: the inhibition was 43.6% (inactive).

For the compound `S=C(NCCc1ccc(Cl)cc1)Nc1ccc(Cl)cc1Cl`, the inhibition was -10.9% (inactive).

Consider `COc1cccc(NC(=O)Nc2cccc(C(=O)O)c2)c1`, for which the inhibition was 65.7% (active).

For the compound `C/C(=N\Nc1ncnc2sc(C)c(C)c12)c1ccccn1`, the inhibition is 103% (active).

Consider `CCOC(=O)c1csc(Nc2nc3ccc(F)cc3s2)n1`, for which the inhibition was 106% (active).

On to `Cc1ccc(C(=O)Nc2ncc([N+](=O)[O-])s2)cc1`, for which the inhibition is 3.8% (inactive).

On to `O=C(Nc1ccc(-c2nc3ncccc3o2)cc1)c1ccc([N+](=O)[O-])o1`, for which the inhibition is 27.5% (inactive).

As for `CN1C(=O)C(C)(C)c2cc(S(=O)(=O)N3CCN(c4ccccc4)CC3)ccc21`, the inhibition is 16% (inactive).

Regarding `CCOC(=O)C1(CCc2ccccc2)CCN(C(=O)CN2C(=O)CSC2=O)CC1`, the inhibition was -1.6% (inactive).

On to `CCC(=O)Nc1nc2ccccc2n1Cc1ccccc1Cl`, for which the inhibition is 75.1% (active).

As to `CN(Cc1ccccc1)C1=CC(=[N+]2CCCCC2)CC(C)(C)C1`, the inhibition was 58.1% (active).

Take `CS(=O)(=O)c1ccc2nc(NC(=O)CCS(=O)(=O)c3ccccc3)sc2c1`: the inhibition was 36.3% (inactive).

For the compound `Cc1ccccc1Cn1c(C)nc2ccccc21`, the inhibition was 32% (inactive).

As for `CC(C)c1ccc(S(=O)(=O)/N=C2/C=C(Sc3ncn[nH]3)C(=O)c3ccccc32)cc1`, the inhibition was 84.1% (active).

On to `CCN1C(=O)/C(=C/c2nc3ccccc3c(=O)n2-c2ccc(C)cc2)c2ccccc21`, for which the inhibition was 23.6% (inactive).

`O=C(/C(=C/c1ccc(Cl)cc1)c1nc2ccccc2[nH]1)c1ccccc1`: the inhibition was 107% (active).

For `Cc1cc(C(=O)CCl)c(C)n1CCc1ccccc1`, the inhibition was 47.1% (inactive).

Regarding `COc1ccc(-c2nnc(NC(=O)c3ccc(S(=O)(=O)N4CCc5ccccc5C4)cc3)o2)cc1`, the inhibition was 34.1% (inactive).

Consider `N#C/C(=C(/O)Cc1cccc2ccccc12)c1nc2ccccc2s1`, for which the inhibition is 74.8% (active).

Consider `O=C(Nc1cc(C(F)(F)F)cc(C(F)(F)F)c1)Nc1cnn(-c2ccc([N+](=O)[O-])cc2)c1C(F)(F)F`, for which the inhibition was 48.5% (inactive).

On to `Nc1ccc(S(=O)(=O)Nc2nccc(/C=C/c3cccc(Br)c3)n2)cc1`, for which the inhibition was 36.8% (inactive).

Turning to `CC(=O)c1c(C)n(-c2ccc(Cl)cc2)c2ccc(O)cc12`, the inhibition was 12.3% (inactive).

As for `O=C1CN(C(=O)Cn2ncc(Cl)c(Cl)c2=O)c2ccccc2N1`, the inhibition was 40.3% (inactive).

Consider `O=C(O)CCn1cc(/C=C\C(=O)c2ccc(Cl)cc2)c(-c2cccc(Br)c2)n1`, for which the inhibition was 77.2% (active).

On to `C=CC[n+]1ccc(/C=C2\C=Cc3cc(C)ccc3N2CC)c2ccccc21`, for which the inhibition is 84.9% (active).

On to `COc1cc(CNc2ccc3[nH]c(=O)[nH]c3c2)cc(Br)c1OCc1ccc(F)cc1`, for which the inhibition was 47.6% (inactive).

For the compound `CCC1Sc2ccc(S(=O)(=O)Nc3ccc(OC)c(OC)c3)cc2NC1=O` (centres undefined), the inhibition was 51.8% (active).

As for `COc1ccc(-c2cn[nH]c2-c2ccc(OCc3ccccc3)cc2O)cc1`, the inhibition was 32.2% (inactive).

In the case of `CC1Sc2ccc(S(=O)(=O)N3CCC(C(=O)Nc4ccc(Cl)cc4)CC3)cc2NC1=O` (centres undefined), the inhibition is 44% (inactive).

`O=S(=O)(c1ccc2c(c1)OCCO2)N1CCN(c2ncnc3sccc23)CC1`: the inhibition is 53.4% (active).

For `O=C(OCn1ncc(Cl)c(Cl)c1=O)c1cccc(C(F)(F)F)c1`, the inhibition is 43% (inactive).

As to `Cc1nnc(Sc2nc3ccccc3o2)c2ccccc12`, the inhibition is 45.3% (inactive).

In the case of `CCC1CCCCN1S(=O)(=O)c1ccc(NC(=O)c2ccncc2)cc1` (centres undefined), the inhibition is 9.7% (inactive).

`CC(=O)Nc1ccc(N/C=C/C(=O)c2ccc(C)cc2)cc1`: the inhibition is -16.4% (inactive).

Consider `CC(=O)N(Cc1ccc(F)cc1)C1=C(NCCc2ccccc2)C(=O)c2ccccc2C1=O`, for which the inhibition was 102% (active).

For the compound `N#C/C(=C\c1ccc(O)c([N+](=O)[O-])c1)c1nc2ccccc2s1`, the inhibition was 76.9% (active).

With `O=C(COc1ccc(Cl)cc1)Nc1nc(-c2ccncc2)cs1`, the inhibition is 20.3% (inactive).

On to `N=C1S/C(=C\c2ccco2)C(=O)N1c1nccs1`, for which the inhibition was 105% (active).
